# Shown is part of a subset that was picked to be rich in hits.
# IDE exosite inh – exo-site inhibitors of human IDE, primary screen, biochemical, fluorescence anisotropy, probe displacement; Insulin-degrading enzyme (Homo sapiens), P14735; purified IDE, FL-6b probe fluorescence polarization; stronger effect = lower value; actives 6.3% (n = 17,000); AID 1259349, 2017; z-score at 20 µM;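 active means z-score of -3 or lower, meaning strong loss of probe binding signal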;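 further: His-tagged human IDE residues 42-1019 made in E. coli with 30 nM FL-6b probe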
# Target sequence (P14735 42-1019 limits assumed): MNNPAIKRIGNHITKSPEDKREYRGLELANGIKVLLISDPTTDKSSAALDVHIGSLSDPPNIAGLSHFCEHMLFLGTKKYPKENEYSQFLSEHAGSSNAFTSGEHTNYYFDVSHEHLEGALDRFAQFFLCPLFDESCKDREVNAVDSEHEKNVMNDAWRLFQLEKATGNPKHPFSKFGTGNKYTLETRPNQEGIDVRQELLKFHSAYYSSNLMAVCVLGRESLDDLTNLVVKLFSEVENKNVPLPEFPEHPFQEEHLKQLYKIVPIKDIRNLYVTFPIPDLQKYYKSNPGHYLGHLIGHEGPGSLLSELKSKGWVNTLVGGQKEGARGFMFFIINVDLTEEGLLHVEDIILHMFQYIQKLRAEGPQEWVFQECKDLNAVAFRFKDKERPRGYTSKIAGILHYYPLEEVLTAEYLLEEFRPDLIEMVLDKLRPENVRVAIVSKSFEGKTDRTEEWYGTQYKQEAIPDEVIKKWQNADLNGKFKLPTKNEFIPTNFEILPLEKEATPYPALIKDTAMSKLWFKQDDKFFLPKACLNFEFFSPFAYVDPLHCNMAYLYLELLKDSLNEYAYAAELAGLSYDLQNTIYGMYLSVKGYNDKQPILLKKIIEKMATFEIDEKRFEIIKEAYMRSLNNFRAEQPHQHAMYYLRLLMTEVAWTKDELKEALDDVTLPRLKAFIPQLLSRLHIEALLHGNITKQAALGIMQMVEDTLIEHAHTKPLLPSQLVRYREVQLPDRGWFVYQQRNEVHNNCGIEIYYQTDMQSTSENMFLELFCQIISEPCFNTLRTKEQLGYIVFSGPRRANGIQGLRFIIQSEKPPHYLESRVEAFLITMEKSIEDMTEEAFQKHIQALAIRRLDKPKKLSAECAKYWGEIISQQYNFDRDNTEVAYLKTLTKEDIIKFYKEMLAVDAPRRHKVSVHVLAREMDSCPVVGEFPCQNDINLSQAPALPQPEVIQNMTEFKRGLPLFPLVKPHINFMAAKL
# The depositor's hits bear a star; ! = not active in a repeat.
SMILES,IDE exosite inh
N#C[C@H]1[C@@H](c2ccccc2C2=CCCCC2)[C@H](CO)N1C(=O)CN1CCOCC1,1.12
O=C(CN1CCOCC1)N1CCCCN2[C@@H](CO)[C@@H](c3ccc(C#Cc4ccccc4)cc3)[C@@H]2C1,-5.55*
O=C(c1ccc2c(c1)OCO2)N1C[C@@H]2[C@H](c3ccccc31)[C@H](CO)N2Cc1cccnc1,-0.0489
O=C(Nc1ccc(F)cc1)N1CC(=O)N2[C@H](CO)[C@H](c3ccc(-c4ccc(F)cc4)cc3)[C@@H]2C1,0.297
COCC#Cc1ccc([C@@H]2[C@@H](CO)N3CCCCN(S(=O)(=O)c4ccc(OC)cc4)C[C@H]23)cc1,1.19
COc1ccc(C#Cc2ccc([C@@H]3[C@H](CO)N4C(=O)CN(C(=O)Nc5ccccc5F)C[C@@H]34)cc2)cc1,3.49
CN1CCCCN2[C@H](CO)[C@H](c3ccc(-c4ccccc4)cc3)[C@H]2C1,4.31
O=C(NC1CCCCC1)N1CC(=O)N2[C@H](CO)[C@@H](c3ccc(-c4cccc(F)c4)cc3)[C@@H]2C1,-13*
Cc1cccc(S(=O)(=O)N2CCCCN3[C@H](CO)[C@H](c4ccc(-c5ccncc5)cc4)[C@H]3C2)c1,1.51
C/C=C/c1ccc([C@@H]2[C@@H](CN(C)C(=O)CC)N(C(=O)NC(C)C)[C@H]2CO)cc1,1.49
O=C([C@H]1[C@H](CO)[C@H]2Cn3c(cccc3=O)[C@H]2N1C(=O)C1CCCCC1)N1CCOCC1,1.85
CCCC#Cc1ccc([C@@H]2[C@H](CO)N3CCCCN(Cc4cncnc4)C[C@@H]23)cc1,0.0514
COc1cccc(-c2ccc([C@H]3[C@@H](CO)N4C(=O)CN(C(=O)c5ccncc5)C[C@H]34)cc2)c1,-8*
N#C[C@H]1[C@H](c2ccc(-c3ccccc3)cc2)[C@H](CO)N1C(=O)Cc1ccccc1,2.24
N#C[C@H]1[C@@H](c2ccccc2C2=CCCCC2)[C@H](CO)N1C(=O)C1CCOCC1,3.47
CO[C@@H]1CC[C@@H]2CCN(C)C(=O)CC3(CCCCC3)CN(C)C(=O)c3cc(C#N)ccc3OC[C@H]1O2,0.733
CO[C@@H]1CN(C)C(=O)c2ccc(NC(=O)c3ccno3)cc2OC[C@@H](C)N(S(C)(=O)=O)C[C@H]1C,-0.395
CC(C)(C)[S@@](=O)N1Cc2cc(C(=O)NCc3ccccn3)nc(-c3cccc(-c4ccccc4F)c3)c2[C@H]1CCO,0.707
O=C(c1ccncc1)N1CC2(C1)[C@H](c1ccccc1)[C@H](CO)N2CC1CC1,-1.03
CCC(=O)N1CCCCN2[C@H](CO)[C@H](c3ccc(-c4ccc(F)cc4)cc3)[C@H]2C1,3.33
O=C(Nc1ccccc1F)N1CCCCN2[C@H](CO)[C@H](c3ccc(C#Cc4cccnc4)cc3)[C@H]2C1,-6.86*
Cc1ccccc1-c1ccc([C@H]2[C@H](CO)N3CCCCN(C(=O)Nc4ccc(F)cc4)C[C@@H]23)cc1,-2.45
CN(C)CC#Cc1ccc([C@@H]2[C@H]3CN(C(=O)Nc4cc(F)ccc4F)CCCCN3[C@H]2CO)cc1,1.08
N#C[C@H]1[C@@H](c2ccc(-c3ccccc3F)cc2)[C@H](CO)N1C(=O)C1CCC1,-0.675
C[C@H](NC(=O)C[C@H]1C=C[C@H](NS(=O)(=O)c2cccc(F)c2)[C@H](CO)O1)c1ccccc1,3.3
SMILES,IDE exosite inh
COC(=O)C[C@@H]1CC[C@@H]2[C@H](COc3ccc(NS(=O)(=O)c4ccc(C)cc4)cc3C(=O)N2C)O1,-0.888
O=C(C1CCOCC1)N1CC(=O)N2[C@H](CO)[C@@H](c3ccc(-c4ccccc4F)cc3)[C@H]2C1,2.89
N#C[C@H]1[C@@H](c2ccc(C3=CCCC3)cc2)[C@@H](CO)N1C(=O)C1CCOCC1,2.04
COc1cccc(CN2CCCCN3[C@@H](CO)[C@@H](c4ccc(-c5ccccc5OC)cc4)[C@@H]3C2)c1,-1.52
O=C1CCC(=O)N[C@H](c2ccc(F)cc2)C/C=C\C[C@@H](c2ccc(F)cc2)N1,-0.809
Cc1ccc(-c2ccccc2[C@@H]2[C@@H](C#N)N(C(=O)NC3CCCC3)[C@H]2CO)cc1,1.26
O=C(C1CCC1)N1CC(=O)N2[C@H](CO)[C@H](c3ccc(-c4ccccc4F)cc3)[C@H]2C1,-10.5*
COCC(=O)N1CC(=O)N2[C@H](CO)[C@@H](c3ccc(C#Cc4cccc(OC)c4)cc3)[C@H]2C1,-1.18
OC[C@@H]1[C@H](c2ccc(-c3ccccc3F)cc2)[C@@H]2CN(Cc3ccncc3)CCCCN12,-0.44
CCCC#Cc1ccc2c(c1)[C@@H]1[C@@H](CCN1S(=O)(=O)c1cccc(F)c1)[C@@H](CO)N2C,1.93
CCC(=O)N1CCCCN2[C@H](CO)[C@@H](c3ccc(C#Cc4ccccc4F)cc3)[C@H]2C1,1.77
Cc1cccc(-c2ccc([C@@H]3[C@@H](CO)N4CCCCN(C(=O)c5ccncc5)C[C@H]34)cc2)c1,-3.06*
